PubChem BioAssay (NCATS)
Inconclusive results are not listed. A call without a number means that no potency is given here. A number with no mark means an inactive call. The source made the active and inactive calls. The call rests on the fitted dose curve; in most records, active means well fitted curve in the direction sought with a large enough effect; inconclusive means small, poorly fitted or top-dose-only effect, or another doubt; inactive means no such curve, though single readings can be large; an effect the other way counts as inactive or inconclusive.

Experiments:
CRL-7250 = normal cell line; assay: Cytotoxic Profiling of Annotated Libraries Using Quantitative High-Throughput Screening (AID 1296008); conditions: Five cell lines viability, CellTiter-Glo ATP luminescence, 48-72 h; max response: active compounds read low; further: nearly all actives have a fitted effect of over 60% in size
Method in brief: (§1)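 Cells exposed to compounds for 48 or 72 hr at 37 degrees Celsius. Viability read as ATP-coupled luminescence with CellTiter-Glo after 10 min at room temperature.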

HaCat [1] = assay: as above; conditions: Five cell lines viability, CellTiter-Glo ATP luminescence, 48-72 h; max response: active compounds read low
Method in brief: as §1

KB-3-1 = assay: as above; conditions: Five cell lines viability, CellTiter-Glo ATP luminescence, 48-72 h; max response: active compounds read low
Method in brief: as §1

NIH3T3 = assay: as above; conditions: Five cell lines viability, CellTiter-Glo ATP luminescence, 48-72 h; max response: active compounds read low
Method in brief: as §1

HACAT [2] = assay: qHTS assay to identify novel small-molecules to repurpose for Merkel cell carcinoma treatment (AID 1296009); conditions: MCC and control cell lines, CellTiter-Glo viability, 72 h; at 44.8 µM (top of the series) unless noted; further: nearly all actives have a fitted effect of over 60% in size
Method in brief: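 Dose-response viability screen; 72 hr exposure at 37 degree celsius; CellTiter-Glo added, 10 min room temperature, luminescence read; RLUs scaled between no-cell and DMSO wells.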

C33A = assay: Primary qHTS to identify gynecologic anti-cancer compounds using libraries of approved drugs and bioactive compounds (AID 1345084); conditions: Gynecologic cancer cell panel viability, ATPlite luminescence, 48 h; series mostly up to 57.5 µM; further: nearly all actives have a fitted effect of over 55% in size; further: potency means the concentration at half of the fitted maximal effect
Method in brief: (§2)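 Measured: luminescence after ATPlite addition (15 min, RT). Exposure: 48 h, 37 C, 5% CO2.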

CAOV3 = assay: as above; conditions: Gynecologic cancer cell panel viability, ATPlite luminescence, 48 h; series mostly up to 57.5 µM
Method in brief: as §2

CASKI = assay: as above; conditions: Gynecologic cancer cell panel viability, ATPlite luminescence, 48 h; series mostly up to 57.5 µM
Method in brief: as §2

Es-2 = assay: as above; conditions: Gynecologic cancer cell panel viability, ATPlite luminescence, 48 h; series mostly up to 57.5 µM
Method in brief: as §2

HeLa = assay: as above; conditions: Gynecologic cancer cell panel viability, ATPlite luminescence, 48 h; series mostly up to 57.5 µM
Method in brief: as §2

Hek293T = assay: as above; conditions: Gynecologic cancer cell panel viability, ATPlite luminescence, 48 h, control line for the selectivity index; series mostly up to 57.5 µM
Method in brief: as §2

JEG-3 = assay: as above; conditions: Gynecologic cancer cell panel viability, ATPlite luminescence, 48 h; series mostly up to 57.5 µM
Method in brief: as §2

OV90 = assay: as above; conditions: Gynecologic cancer cell panel viability, ATPlite luminescence, 48 h; series mostly up to 57.5 µM
Method in brief: as §2

SKOV3 = assay: as above; conditions: Gynecologic cancer cell panel viability, ATPlite luminescence, 48 h; series mostly up to 57.5 µM
Method in brief: as §2

PA-1 = assay: as above; conditions: Gynecologic cancer cell panel viability, ATPlite luminescence, 48 h; series mostly up to 57.5 µM
Method in brief: as §2

SMILES | max response (CRL-7250) [%] | outcome (HaCat [1]) | outcome (KB-3-1) | max response (NIH3T3) [%] | outcome (HACAT [2]) | Potency (C33A) | Potency (CAOV3) | Potency (CASKI) | Potency (Es-2) | Potency (HeLa) | Potency (Hek293T) | Potency (JEG-3) | Potency (OV90) | Potency (SKOV3) | outcome (CRL-7250) | max response (KB-3-1) [%] | Potency (PA-1)
CC(=O)c1c(C)cc2cccc(O)c2c1O[C@@H]1O[C@H](CO)[C@@H](O)[C@H](O)[C@H]1O | -1.95 | inactive | inactive | -3.48 | inactive | inactive | inactive | inactive | inactive | inactive | inactive | inactive | inactive | inactive |  |  | 
O=C(NCCCN1CCC2(CC1)OCc1ccccc12)[C@H]1CCCN1Cc1ccccc1 |  | inactive |  | 4.93 | inactive | inactive | inactive | inactive | inactive | inactive | inactive | inactive | inactive | inactive | inactive | -7.1 | inactive
CN1CCN(c2ccc(-c3cccc(CN4CCOCC4)c3)cc2NC(=O)c2c[nH]c(=O)cc2C(F)(F)F)CC1 | -6.65 | inactive | inactive | -7.39 | inactive | inactive | inactive | inactive | inactive | inactive | inactive | inactive | inactive | inactive |  |  | inactive
COC1=CC(=O)C=C(C)C12Oc1c(Cl)c(OC)cc(OC)c1C2=O (centres undefined) | 0.695 | inactive | inactive | -3.2 | inactive | inactive | inactive | inactive | inactive | inactive | inactive | inactive | inactive | inactive |  |  | inactive
Cc1[nH]c2ccccc2c1CCNC(=O)c1cccs1 | -14.1 | inactive | inactive | 0.258 | inactive | inactive | inactive | inactive | inactive | inactive | inactive | inactive | inactive | inactive |  |  | inactive
CN(C)N(C)C(=O)[C@@]1(Cc2ccccc2)CCCN(C(=O)[C@@H](Cc2c[nH]c3ccccc23)NC(=O)C(C)(C)N)C1 | -26.9 | inactive |  | -7.17 | inactive | inactive | inactive | inactive | inactive | inactive | inactive | inactive | inactive | inactive |  | 4.19 | inactive
NS(=O)(=O)c1ccc(NC(=O)Nc2ccc(F)cc2)cc1 |  | inactive |  | 2.88 | inactive | inactive | inactive | inactive | inactive | inactive | inactive | inactive | inactive | inactive | inactive | -12 | inactive
COc1ccncc1C(=O)NC(=O)Nc1ccc(-c2ccccc2)c(C(F)(F)F)c1 |  | inactive |  | 3.25 | inactive | inactive | inactive | inactive | inactive | inactive | inactive | inactive | inactive | inactive | inactive | -11.2 | inactive
C/C=C/C1=CC2=C(CO1)C(=O)C(C)(OC(=O)c1c(C)cc(O)cc1OC)C(O)C2 (centres undefined) | 3.73 | inactive |  | 1.21 | inactive | inactive | inactive | inactive | inactive | inactive | inactive | inactive | inactive | inactive |  | 2.17 | inactive
Fc1ccc(N2CCN(CCC3OCCc4ccccc43)CC2)cc1 (centres undefined) | -11.3 | inactive |  | -0.639 | inactive | inactive | inactive | inactive | inactive | inactive | inactive | inactive | inactive | inactive |  | -21.6 | inactive
CCNC(=O)N1CCCN(c2ccc(C(=O)NCCc3ccc(Cl)cc3Cl)cc2NC(=O)c2cccc(Cl)c2)CC1 | -3.91 | inactive |  | 2.92 | inactive | inactive | inactive | inactive | inactive | inactive | inactive | inactive | inactive | 1 µM (active) |  | -2.47 | inactive
C=C1C(=O)OC2C=C(C)CC/C=C(\CO)CC(O)C12 (centres undefined) | -3.89 | inactive |  | -2.7 | inactive | inactive | inactive | inactive | inactive | inactive | inactive | inactive | inactive | inactive |  | 5.92 | inactive
O=C(Nc1cc(C(F)(F)F)ccc1N1CCCCC1)c1ccncc1 | -7.1 | inactive |  | 1.75 | inactive | inactive | inactive | inactive | inactive | inactive | inactive | inactive | inactive | inactive |  | -6.53 | inactive
